Source: PubChem BioAssay
Where “and” joins values, the source holds several entries; their conditions need not be identical. Equal values may be shown once. The source holds several records for some structures; these can differ, active in one and inactive in another. Calls of active or inactive are those of the source. Unless noted, no stated cut-off is given here; in the data, active means inhibition above about 80%; inactive means the rest.

Experiment: growth inhibition, single agents and combos, LFS_MB_1R, cell-based, cisplatin or BGB combos, synergistic combos for chromothripsis tumors (AID 1671452);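 further: cells exposed for 96 hours before readout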
Settings: LFS_MB_1R medulloblastoma cells, measured here: combination with cisplatin, at 5 µM, stronger effect = higher value

For COc1cc([C@@H]2c3cc4c(cc3[C@@H](O[C@@H]3O[C@@H]5CO[C@@H](c6cccs6)O[C@H]5[C@H](O)[C@H]3O)[C@H]3COC(=O)[C@H]23)OCO4)cc(OC)c1O, which inhibition is on record?
Its inhibition is 22.9% and 27.7%.

With N=c1ccn2c(n1)O[C@H]1[C@H](O)[C@@H](CO)O[C@H]12 as the molecule, how does the inhibition read?
Its inhibition is 68.2%.

Which inhibition does the source give for COc1cc(NS(C)(=O)=O)ccc1Nc1c2ccccc2nc2ccccc12 here?
The inhibition was 63.4% and 27.6%.

Experiment: growth inhibition, single agents and combos, HTB85, cell-based, BGB or cisplatin IC20 combos, synergistic combos for chromothripsis tumors (AID 1671453);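 further: cells exposed for 96 hours before readout; 0% = vehicle DMSO and 100% = high DMSO killing control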
Settings: HTB85 osteosarcoma cells, drug combinations, at 0.5 µM, stronger effect = higher value

Which inhibition does the source give for COc1cc([C@@H]2c3cc4c(cc3[C@@H](O[C@@H]3O[C@@H]5CO[C@@H](c6cccs6)O[C@H]5[C@H](O)[C@H]3O)[C@H]3COC(=O)[C@H]23)OCO4)cc(OC)c1O here?
The inhibition was 63.9% (inactive) and 81.2% (active).

With N=c1ccn2c(n1)O[C@H]1[C@H](O)[C@@H](CO)O[C@H]12 as the molecule, how does the inhibition read?
Its inhibition is 32.7% (inactive).

With COc1cc(NS(C)(=O)=O)ccc1Nc1c2ccccc2nc2ccccc12 as the molecule, how does the inhibition read?
Its inhibition is 17.3% (inactive) and 24.9% (inactive).

Same assay, conditions: HTB85 osteosarcoma cells, drug combinations, measured here: with BGB IC20, at 0.5 µM, stronger effect = higher value

With COc1cc([C@@H]2c3cc4c(cc3[C@@H](O[C@@H]3O[C@@H]5CO[C@@H](c6cccs6)O[C@H]5[C@H](O)[C@H]3O)[C@H]3COC(=O)[C@H]23)OCO4)cc(OC)c1O as the molecule, how does the inhibition read?
Its inhibition is 57.1% and 81.5%.

With N=c1ccn2c(n1)O[C@H]1[C@H](O)[C@@H](CO)O[C@H]12 as the molecule, how does the inhibition read?
The inhibition was 1.49%.

With COc1cc(NS(C)(=O)=O)ccc1Nc1c2ccccc2nc2ccccc12 as the molecule, how does the inhibition read?
The inhibition was 3.95% and 14.9%.

Same assay, conditions: HTB85 osteosarcoma cells, drug combinations, measured here: with BGB IC20, at 5 µM, stronger effect = higher value

With COc1cc([C@@H]2c3cc4c(cc3[C@@H](O[C@@H]3O[C@@H]5CO[C@@H](c6cccs6)O[C@H]5[C@H](O)[C@H]3O)[C@H]3COC(=O)[C@H]23)OCO4)cc(OC)c1O as the molecule, how does the inhibition read?
Its inhibition is 98.1% and 98.9%.

Which inhibition does the source give for N=c1ccn2c(n1)O[C@H]1[C@H](O)[C@@H](CO)O[C@H]12 here?
Its inhibition is 23.6%.

With COc1cc(NS(C)(=O)=O)ccc1Nc1c2ccccc2nc2ccccc12 as the molecule, how does the inhibition read?
The inhibition was 82.3% and 79.8%.

Same assay, conditions: HTB85 osteosarcoma cells, drug combinations, measured here: with cisplatin IC20, at 0.5 µM, stronger effect = higher value

For COc1cc([C@@H]2c3cc4c(cc3[C@@H](O[C@@H]3O[C@@H]5CO[C@@H](c6cccs6)O[C@H]5[C@H](O)[C@H]3O)[C@H]3COC(=O)[C@H]23)OCO4)cc(OC)c1O, which inhibition is on record?
The inhibition was 63.4% and 77.7%.

With N=c1ccn2c(n1)O[C@H]1[C@H](O)[C@@H](CO)O[C@H]12 as the molecule, how does the inhibition read?
The inhibition was 44.8%.

For COc1cc(NS(C)(=O)=O)ccc1Nc1c2ccccc2nc2ccccc12, which inhibition is on record?
The inhibition was 25% and 29.1%.

Same assay, conditions: HTB85 osteosarcoma cells, drug combinations, measured here: with cisplatin IC20, at 5 µM, stronger effect = higher value

With COc1cc([C@@H]2c3cc4c(cc3[C@@H](O[C@@H]3O[C@@H]5CO[C@@H](c6cccs6)O[C@H]5[C@H](O)[C@H]3O)[C@H]3COC(=O)[C@H]23)OCO4)cc(OC)c1O as the molecule, how does the inhibition read?
Its inhibition is 99.6% and 99.8%.

Which inhibition does the source give for N=c1ccn2c(n1)O[C@H]1[C@H](O)[C@@H](CO)O[C@H]12 here?
Its inhibition is 50.9%.

With COc1cc(NS(C)(=O)=O)ccc1Nc1c2ccccc2nc2ccccc12 as the molecule, how does the inhibition read?
Its inhibition is 87.8% and 84.6%.

Same assay, conditions: HTB85 osteosarcoma cells, drug combinations, single agent, at 5 µM, stronger effect = higher value

For COc1cc([C@@H]2c3cc4c(cc3[C@@H](O[C@@H]3O[C@@H]5CO[C@@H](c6cccs6)O[C@H]5[C@H](O)[C@H]3O)[C@H]3COC(=O)[C@H]23)OCO4)cc(OC)c1O, which inhibition is on record?
Its inhibition is 99.4% and 99.7%.

With N=c1ccn2c(n1)O[C@H]1[C@H](O)[C@@H](CO)O[C@H]12 as the molecule, how does the inhibition read?
The inhibition was 64.3%.

Which inhibition does the source give for COc1cc(NS(C)(=O)=O)ccc1Nc1c2ccccc2nc2ccccc12 here?
The inhibition was 91% and 89.1%.

Experiment: growth inhibition, single agents and combos, CRL2098, cell-based, BGB or cisplatin IC20 combos, synergistic combos for chromothripsis tumors (AID 1671454);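 further: cells exposed for 96 h before readout; 0% = vehicle DMSO and 100% = killing by high DMSO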
Settings: CRL2098 osteosarcoma cells, drug combinations, at 0.5 µM, stronger effect = higher value

For COc1cc([C@@H]2c3cc4c(cc3[C@@H](O[C@@H]3O[C@@H]5CO[C@@H](c6cccs6)O[C@H]5[C@H](O)[C@H]3O)[C@H]3COC(=O)[C@H]23)OCO4)cc(OC)c1O, which inhibition is on record?
The inhibition was 5.54% (inactive) and 23.7% (inactive).

For N=c1ccn2c(n1)O[C@H]1[C@H](O)[C@@H](CO)O[C@H]12, which inhibition is on record?
Its inhibition is 32.1% (inactive).

With COc1cc(NS(C)(=O)=O)ccc1Nc1c2ccccc2nc2ccccc12 as the molecule, how does the inhibition read?
Its inhibition is 3.39% (inactive) and -17.2% (inactive).

Same assay, conditions: CRL2098 osteosarcoma cells, drug combinations, measured here: combination with BGB at IC20, at 0.5 µM, stronger effect = higher value

With COc1cc([C@@H]2c3cc4c(cc3[C@@H](O[C@@H]3O[C@@H]5CO[C@@H](c6cccs6)O[C@H]5[C@H](O)[C@H]3O)[C@H]3COC(=O)[C@H]23)OCO4)cc(OC)c1O as the molecule, how does the inhibition read?
The inhibition was 22% and 28.7%.

With N=c1ccn2c(n1)O[C@H]1[C@H](O)[C@@H](CO)O[C@H]12 as the molecule, how does the inhibition read?
The inhibition was -10.4%.

For COc1cc(NS(C)(=O)=O)ccc1Nc1c2ccccc2nc2ccccc12, which inhibition is on record?
The inhibition was 5.83% and -2.6%.

Same assay, conditions: CRL2098 osteosarcoma cells, drug combinations, measured here: combination with cisplatin at IC20, at 0.5 µM, stronger effect = higher value

With COc1cc([C@@H]2c3cc4c(cc3[C@@H](O[C@@H]3O[C@@H]5CO[C@@H](c6cccs6)O[C@H]5[C@H](O)[C@H]3O)[C@H]3COC(=O)[C@H]23)OCO4)cc(OC)c1O as the molecule, how does the inhibition read?
The inhibition was -12.5% and 10.8%.

For N=c1ccn2c(n1)O[C@H]1[C@H](O)[C@@H](CO)O[C@H]12, which inhibition is on record?
The inhibition was 52.4%.

With COc1cc(NS(C)(=O)=O)ccc1Nc1c2ccccc2nc2ccccc12 as the molecule, how does the inhibition read?
The inhibition was 6.88% and -21.3%.

Experiment: growth inhibition, single agents and combos, HD-MB03, cell-based, BGB or cisplatin IC20 combos, synergistic combos for chromothripsis tumors (AID 1671455; in the data active means inhibition above about 83%;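 further: 0% = vehicle DMSO and 100% = high DMSO as cytotoxic control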)
Settings: HD-MB03 medulloblastoma cells, at 0.5 µM, stronger effect = higher value

Which inhibition does the source give for COc1cc([C@@H]2c3cc4c(cc3[C@@H](O[C@@H]3O[C@@H]5CO[C@@H](c6cccs6)O[C@H]5[C@H](O)[C@H]3O)[C@H]3COC(=O)[C@H]23)OCO4)cc(OC)c1O here?
The inhibition was 96.4% (active) and 98.5% (active).

For N=c1ccn2c(n1)O[C@H]1[C@H](O)[C@@H](CO)O[C@H]12, which inhibition is on record?
The inhibition was 89.9% (active).

For COc1cc(NS(C)(=O)=O)ccc1Nc1c2ccccc2nc2ccccc12, which inhibition is on record?
Its inhibition is 89.9% (active) and 92.8% (active).
